Test results from ChEMBL document CHEMBL4513216, “Probing the Open Global Health Chemical Diversity Library for Multistage-Active Starting Points for Next-Generation Antimalarials” (ACS Infect Dis, 2020).
Screen size: about 68,000 compounds; about 2,700 (4%) showed an effect of 50% or more. Only a selection was taken, and strong results are over-represented in it overall.

Each molecule was assayed on Plasmodium berghei (assay: Screen against P. berghei liver stage (PbLuc), transformed with Luciferase, at 2uM). Conditions: tested at 2 uM.
Format: functional, HepG2

First: CC(C)(C)C(O)CCNC(=O)c1ccc(F)cc1Cl (stereo not given)
Second: CCc1ccc(-c2cn3c(C(=O)NCC(C)C(=O)NC)csc3n2)cc1 (stereo not given)
The INHIBITION of the first is lower: -9.71% for the first, 8.54% for the second.

Compared with `Cc1cc(NC2CCc3ncnn3C2)n2nc(C(F)(F)F)nc2n1` (stereo not given), `CC(C)c1nc(CN2CCCC2Cn2cncn2)no1` (stereo not given) is higher in INHIBITION: -30.02% for the first, -13.92% for the second.

First: CN(C)c1ccc(NC(=O)CN2CCS(=O)(=O)CC2)cn1
Second: COc1ccc(NC(=O)CN2CCS(=O)(=O)CC2)cn1
The INHIBITION of the first is higher: 71.64% for the first, -9.39% for the second.

First: O=C(CN1CCS(=O)(=O)CC1)Nc1ccc(N2CCCC2)nc1
Second: CCC(=O)N1CCC2(COCc3cnc(N4CCOCC4)nc32)C1 (stereo not given)
The INHIBITION of the first is lower: -4.89% for the first, 35.84% for the second.

Compared with `c1cncc(-c2ccc3c(c2)C2(CC3)CCN(c3nncs3)CC2)c1`, `COCCC(=O)N1CCC2(COCc3cnc(-c4cccnc4)nc32)C1` (stereo not given) is lower in INHIBITION: 12.3% for the first, -20.41% for the second.

Going from `CCc1ccc(-c2c(C)c(-c3cnn(C)c3)nc(N)c2C#N)o1` to `Cc1c(-c2cnn(C)c2)nc(N)c(C#N)c1-c1ccc(CO)o1`, the INHIBITION rises from 49.25% to 55.7%.

First: Cc1cc(-c2c(C)c(-c3cnn(C)c3)nc(N)c2C#N)oc1C
Second: c1ccc(CNCC2Cn3nnc(-c4ccncc4)c3CO2)nc1 (stereo not given)
The INHIBITION of the first is higher: 23.43% for the first, 2.87% for the second.

First: COc1ccc(Cn2cc(C(=O)N(C)Cc3cnccn3)nn2)cc1
Second: CCc1ccc(-c2cn3c(C(=O)N[C@H](C(N)=O)[C@@H](C)O)csc3n2)cc1
The INHIBITION of the first is lower: -21.09% for the first, 61.82% for the second.

Compared with `COCC(=O)N1CCC2(COCc3cnc(-c4ccccc4)nc32)C1` (stereo not given), `COCCC(=O)N1CCC2(COCc3cnc(-c4ccccc4)nc32)C1` (stereo not given) is higher in INHIBITION: -22.64% for the first, 50.32% for the second.

Going from `O=C(CC1CC1)N1CCC2(COCc3cnc(N4CCOCC4)nc32)C1` (stereo not given) to `O=C(C1CC1)N1CCC2(COCc3cnc(N4CCOCC4)nc32)C1` (stereo not given), the INHIBITION falls from 51.72% to 29.95%.

Compared with `O=C(c1cc(=O)c(OCc2ccccc2F)co1)N1CCSCC1`, `C[C@@H](O)[C@H](NC(=O)c1csc2nc(-c3ccccc3F)cn12)C(N)=O` is lower in INHIBITION: 36.6% for the first, 16.95% for the second.

Compared with `c1csc(CN2CCOCC3(CCN(C4CCOCC4)C3)C2)n1` (stereo not given), `CCn1ccnc1CN1CCN(CC(O)CN2CCOCC2)CC1` (stereo not given) is higher in INHIBITION: 2.71% for the first, 38.68% for the second.

First: CCN1CCCC(C)(C(=O)NCc2nncn2CCc2ccccc2)C1 (stereo not given)
Second: CN1CCN(CC(NCc2ccc(F)cc2)c2ccccc2)CC1 (stereo not given)
The INHIBITION of the first is lower: -4.93% for the first, 58.29% for the second.

First: c1ccc(-c2nc(CN3CCCC3Cn3cncn3)no2)cc1 (stereo not given)
Second: Cc1ccc(CNC(CN2CCN(C)CC2)c2ccccc2)cc1 (stereo not given)
The INHIBITION of the first is higher: -5.3% for the first, -10.6% for the second.

Compared with `CC1(C)CC(=O)N(CC(=O)Nc2ccon2)c2ccccc21`, `CN1CCN(CC(NCc2ccc(F)c(F)c2)c2ccccc2)CC1` (stereo not given) is lower in INHIBITION: 40.97% for the first, 12.57% for the second.
